System: Vero E6 infected with SARS-CoV-2
Assay: inhibition of SARS-CoV-2 cytopathic effect; higher = more antiviral protection, active = above 15
Details: 48 h

Measured: inhibition of SARS-CoV-2 cytopathic effect

O=C(Cc1ccc(-c2ccccc2)cc1)Nc1ccccn1 [difenpiramide]
inactive: 1 nM 2.42% | 8.33 nM 3.03% | 100 nM -1.56% | 833.33 nM 6.97% | 10000 nM 14.8%

O=C1N(c2ccccc2)c2ccccc2C1(Cc1ccncc1)Cc1ccncc1 [linopirdine]
inactive: 1 nM 2.06% | 8.33 nM 0.32% | 100 nM 1.23% | 833.33 nM -0.29% | 10000 nM 1.14%

COc1ccc(/C=C/C(=O)O)cc1 [trans-4-methoxycinnamic-acid]
inactive: 1 nM 1.02% | 8.33 nM -0.31% | 100 nM -1.64% | 833.33 nM -0.87% | 10000 nM -1.56%

COc1ccc2cccc(N3CCN(CCNC(=O)c4ccc(F)cc4)CC3)c2c1
inactive: 1 nM -1.86% | 8.33 nM -0.57% | 100 nM 0.77% | 833.33 nM 0.7% | 10000 nM -3.37%

N=C(N)NC(=O)c1cnn(-c2cccc3ncccc23)c1C1CC1 [zoniporide]
inactive: 1 nM -0.05% | 8.33 nM 3.39% | 100 nM 1.14% | 833.33 nM 3.55% | 10000 nM -1.51%

CN(Cc1ccc(C(C)(C)C)cc1)Cc1cccc2ccccc12 [butenafine]
inactive: 1 nM 0.43% | 8.33 nM 3.81% | 100 nM 0.84% | 833.33 nM 2.62% | 10000 nM 4.56%

CCO[C@@H]1OC(=O)C[C@@H]1NC(=O)[C@@H]1CCCN1C(=O)[C@@H](NC(=O)c1ccc(N)c(Cl)c1)C(C)(C)C
inactive: 1 nM -2.56% | 8.33 nM -1.09% | 100 nM 0.58% | 833.33 nM 0.04% | 10000 nM -2.79%

N=C(N)c1ccc(/N=N/Nc2ccc(C(=N)N)cc2)cc1 [diminazene-aceturate]
inactive: 1 nM 0.66% | 8.33 nM -1.51% | 100 nM -3.27% | 833.33 nM -14% | 10000 nM 2.42%

c1ccc2[nH]c(-c3cscn3)nc2c1 [tiabendazole]
inactive: 1 nM 2.1% | 8.33 nM 1.24% | 100 nM -0.24% | 833.33 nM 0.7% | 10000 nM -0.19%

NC(=O)C(c1ccccc1)(c1ccc(F)cc1)c1ccc(F)cc1 [senicapoc]
inactive: 1 nM -2.77% | 8.33 nM -1.48% | 100 nM -2.37% | 833.33 nM 0.14% | 10000 nM -0.54%

CC(=O)OCC(=O)[C@@]1(O)CC[C@H]2[C@@H]3CCC4=CC(=O)C=C[C@]4(C)[C@@]3(Cl)[C@@H](Cl)C[C@@]21C [dichlorisone-acetate]
inactive: 1 nM -1.93% | 8.33 nM -2.25% | 100 nM -3.39% | 833.33 nM -2.97% | 10000 nM -2.91%

COc1ccc2[nH]c(SCc3ncc(C)c(OC)c3C)nc2c1 [omeprazole-sulfide]
inactive: 1 nM -13.8% | 8.33 nM -15.1% | 100 nM -15.8% | 833.33 nM -15.3% | 10000 nM -13.7%

CN(C)CCCO[C@@H]1[C@H]2OC(C)(C)O[C@H]2O[C@@H]1[C@H](O)CO [amiprilose]
inactive: 1 nM -4.79% | 8.33 nM -3.54% | 100 nM -5.54% | 833.33 nM -4.16% | 10000 nM -1.28%

O=C(CN1C2=NCCN2c2ccccc21)c1ccc(-c2ccccc2)cc1
inactive: 1 nM -0.77% | 8.33 nM 3.75% | 100 nM 1.71% | 833.33 nM -0.84% | 10000 nM 14.8%

CN(C)C/C=C/C(=O)Nc1cc2c(Nc3ccc(F)c(Cl)c3)ncnc2cc1O[C@H]1CCOC1 [afatinib]
inactive: 1 nM -2.03% | 8.33 nM -3.01% | 100 nM -5.33% | 833.33 nM -8.01% | 10000 nM -9.49%

O=C1NC(=O)C(c2ccccc2)(c2ccccc2)N1 [phenytoin]
inactive: 1 nM -2.48% | 8.33 nM 0.49% | 100 nM -0.76% | 833.33 nM -0.84% | 10000 nM 0.37%

Nc1n[n+]([O-])c2ccccc2[n+]1[O-] [tirapazamine]
inactive: 1 nM -0.88% | 8.33 nM 0.77% | 100 nM 2.11% | 833.33 nM 0.37% | 10000 nM 2.74%

O=C1[C@H]2CCCC[C@H]2C(=O)N1CCCCN1CCN(c2nsc3ccccc23)CC1 [perospirone]
inactive: 1 nM -1.38% | 8.33 nM 3.93% | 100 nM 3.52% | 833.33 nM 3.58% | 10000 nM -1.69%

— the supplement of paper PMC13380429
